Screening data as filed in PubChem BioAssay.
The list is not random: actives were taken first. Their share in the collection is about 1.2%.
PrPC TRFRET: inhibitors of human cell surface prion protein PrPC, primary screen, cell-based, TR-FRET. Major prion protein (Homo sapiens), P04156. TR-FRET read-out. inhibition, % at 13.8 µM. 370,000 compounds, 0.43% hits. AID 720596, 2013; in the data active means inhibition above about 24%
SSB-PriA inh: inhibitors of Klebsiella pneumoniae PriA binding to SSB C-terminal tail, primary screen, biochemical, AlphaScreen | PriA–SSB C-terminal tail interaction (Klebsiella pneumoniae) | AlphaScreen SSBct-PriA binding, biotinylated peptide | inhibition, % at 33 µM | 430,000 compounds, 0.6% hits | AID 1272365, 2023; in the data active means inhibition mostly above about 37%, no sharp cut-off; inactive means mostly below about 20%
PrP UTR inh: inhibition of PrP 5' UTR reporter expression; cell-based PrP 5' UTR mRNA reporter, plate reader; inhibition, % (no concentration beside the values); 340,000 compounds, 0.35% hits; AID 488862, 2010; in the data active means inhibition above about 52%
FadD28 FP inh: inhibitors of FadD28 bisubstrate probe binding, primary screen, biochemical, fluorescence polarization, single point. Mycobacterium tuberculosis FadD28 fatty-acid-AMP ligase. inhibition, % at 12.5 µM. 360,000 compounds, 0.22% hits. AID 588549, 2011; in the data active means inhibition above about 8.5%, passing the limit was not always enough
UGM FP inh: M. tuberculosis UGM enzyme inhibitors, primary screen, biochemical, fluorescence polarization, single point | purified UGM, fluorescence polarization probe displacement | inhibition, % at 10 µM | 320,000 compounds, 0.06% hits | AID 504406, 2011; in the data active means inhibition above about 10%, passing the limit was not always enough
Rv3671c inh: Rv3671c serine protease inhibitors, primary screen, biochemical, fluorescence polarization, M. tuberculosis H37Rv; P9WHR9; inhibition, % at 5.96 µM; 320,000 compounds, 0.048% hits; in the data active means inhibition above about 38%;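 further: extracellular domain of Rv3671c used as enzyme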
PrPC confirm: confirmation of inhibitors of cell surface human prion protein, confirmation, cell-based, TR-FRET. shares compounds with PrPC TRFRET. cell surface PrPC level. inhibition, % at 13.8 µM. 1,500 compounds, 65% hits. AID 743200, 2013; in the data active means inhibition above about 25%
LD9 tox: cytotoxicity in LD9 cells, cytotoxicity control for cell surface PrPc inhibitor project, cell-based, luminescence, high throughput; 1,500 compounds, 29% hits; shares compounds with PrPC TRFRET; AID 743201, 2013; luminescence viability; inhibition, % at 13.8 µM; in the data active means inhibition above about 9.5%
A number is an active result; . = inactive; / = no result given.

SMILES	PrPC TRFRET	SSB-PriA inh	PrP UTR inh	FadD28 FP inh	UGM FP inh	Rv3671c inh	PrPC confirm	LD9 tox
CC(NC(=O)CSc1ccc(S(=O)(=O)N2CCOCC2)cn1)c1ccc(Cl)cc1Cl (centres undefined)	26.7	.	.	.	/	/	.	.
CC1OC(CC(=O)O)CC2=C1C(=O)c1c(O)cccc1C2=O (centres undefined)	71	.	.	.	/	/	86	98
O=C1OC[C@@H]2CCCN2C(=O)[C@@H](CC(=O)N(CCO)Cc2ccccc2)C/C=C/CC[C@H]1Cc1ccc(F)cc1	/	.	/	/	/	/	/	/
CC(C)C(=O)N1CCN(c2ccc(NC(=O)c3ccc([N+](=O)[O-])o3)cc2Cl)CC1	35.5	.	.	.	/	/	.	98.0
O=C(Nc1ccc2c(c1)OCO2)c1ccc2sc([C@@H]3O[C@H](CO)[C@H](O)[C@H](O)[C@H]3O)nc2c1	.	/	/	.	/	/	/	/
COc1ccc(C(=O)CSc2cc(C)c(C#N)c3nc4ccccc4n23)cc1OC	/	.	/	/	/	/	/	/
COc1ccc(-c2ccc([C@H]3c4c(n[nH]c4C)OC(=N)C3C#N)o2)cc1 (some centres undefined)	/	.	/	/	/	/	/	/
CCC(C)C(NC(=O)CCCNC(=O)CCC(=O)OC1O[C@H]2OC3(C)CC[C@H]4[C@H](C)CCC(C1C)C24OO3)C(=O)O (some centres undefined)	27.8	/	.	.	.	.	31.0	22.1
CC(=O)c1sc(NC(=O)CCOc2ccccc2)nc1C	35	.	.	.	.	.	41	.
CCC(C)NC(=O)CCC(=O)OC1O[C@H]2OC3(C)CC[C@H]4[C@H](C)CCC(C1C)C24OO3 (some centres undefined)	28.1	.	.	.	.	/	30.8	21.4
O=C(c1ccc(C(F)(F)F)cc1)C1CCCN(Cc2ccncc2)C1 (centres undefined)	28.5	.	.	.	.	.	.	11.5
O=[N+]([O-])c1ccc(Sc2cccc[n+]2[O-])c2nonc12	37	/	.	.	/	/	73	99
Cc1ccccc1C(=O)N1CCN(c2ccc(NC(=O)c3ccc4c(c3)OCO4)cc2)CC1	33.9	.	.	.	.	.	30.3	13.4
CN(C)C(=O)c1cc(C(=O)c2ccccc2)c[nH]1	.	.	.	.	.	.	/	/
COc1ccccc1-c1n[nH]c(=S)o1	47.6	.	.	.	.	.	47.9	.
COc1cccc(-c2sc3ccccc3c2-c2ccc(OCCN3CCCC3)cc2)c1	.	.	.	.	.	.	/	/
CO[C@@H](CNC(=O)C(=O)NC1CCCC1)c1ccc(C)s1	/	.	/	/	/	/	/	/
COc1ccc(C(=O)/C=C2\C(=O)Nc3ccccc32)cc1	/	.	/	/	/	/	/	/
O=C(c1ccc(Cl)c(Cl)c1)c1cc(-c2ccccn2)c(N2CCOCC2)s1	41.1	.	.	.	.	.	52.4	.
CC(C)c1ccc(OCC(=O)NCCCS(=O)(=O)N2CCN(c3ccccn3)CC2)cc1	/	.	/	/	/	/	/	/
COc1ccc(N(C)S(=O)(=O)c2ccsc2-c2nc(-c3ccc(F)cc3)no2)cc1Cl	/	.	/	/	/	/	/	/
COc1cccc(NC(=O)c2nc(S(C)(=O)=O)ncc2Cl)c1	82.6	.	.	.	.	.	.	93.6
c1ccc(CSc2cccc3cccnc23)cc1	/	.	/	/	/	/	/	/
Cc1noc(C)c1S(=O)(=O)N1CC(n2cc(-c3ccccc3)nn2)C1	/	.	/	/	/	/	/	/
CCCN1C(=O)c2[nH]nc(-c3cc(Cl)c(C)cc3O)c2C1c1ccc(O)c(OC)c1 (centres undefined)	25.6	.	.	.	.	.	.	.
SMILES	PrPC TRFRET	SSB-PriA inh	PrP UTR inh	FadD28 FP inh	UGM FP inh	Rv3671c inh	PrPC confirm	LD9 tox
Cc1ccccc1Cn1nc(C)c(NC(=O)c2cc(CC(C)C)on2)c1C	.	.	.	.	.	.	/	/
COc1ccc(Nc2ccc(N3C(=O)CCC3=O)cc2[N+](=O)[O-])cn1	.	.	.	.	.	.	/	/
O=C(NCCCn1nc(-c2ccc(F)cc2)ccc1=O)c1ccc(Br)o1	/	.	/	/	/	/	/	/
Cc1ccc(-n2c(Cc3cccn3C)nnc2SCC(=O)Nc2ccc3c(c2)OCCO3)cc1	/	.	/	/	/	/	/	/
Cc1cc2cc(CNC(=O)C(C)Oc3ccccc3)ccc2n1C (centres undefined)	36	.	.	.	.	.	.	.
CCOC(=O)N1CCN(C(=O)CC(=O)Nc2ccc3nc4n(c(=O)c3c2)CCCCC4)CC1	.	.	.	.	.	.	/	/
CONC(=O)C1CCCN(Cc2nc(-c3cccs3)no2)C1 (centres undefined)	/	.	/	/	/	/	/	/
Cc1cc(C)c2nc(SCC(=O)NNC(=O)c3ccco3)c(C)cc2c1	43.5	.	.	.	.	.	44.7	.
Cc1nc(NCc2ccccc2)nc(Nc2ccccc2)c1[N+](=O)[O-]	/	.	/	/	/	/	/	/
COc1ccccc1NS(=O)(=O)c1cccc(NC(=O)Nc2ccccc2)c1	.	.	.	.	.	.	/	/
O=S(=O)(Nc1cccnc1)c1ccc(Br)c2ccccc12	36	.	.	.	.	.	43	.
CN1CCN(S(=O)(=O)c2cccc(C(=O)Nc3cc(C(N)=O)cc(C(N)=O)c3)c2)CC1	30.0	.	.	/	.	.	25.2	.
O=C(CSc1ccc(Cl)cc1)Nc1ccc(C2SCCS2)cc1	.	.	.	.	.	.	/	/
O=C(NC(NC(=S)Nc1ccccc1Cl)C(Cl)(Cl)Cl)c1cccc(Cl)c1 (centres undefined)	24.6	.	.	.	.	.	39.6	10.8
CC(=O)c1sc(NC(=O)C(C)(C)C)nc1C	26	.	.	.	.	.	27	.
NC(=O)C1CCN(C(=O)c2ccc3nc(-c4ccccc4)c(-c4ccccc4)nc3c2)CC1	47.0	.	.	.	.	.	53.1	.
Cc1cc2cc(CNC(=S)NCc3ccccc3)ccc2n1C	31	75	.	.	.	.	29	.
CO[C@@](C)(CNC(=O)C(=O)Nc1ccc2c(c1)OCO2)c1cccc(Cl)c1	/	.	/	/	/	/	/	/
Cc1ccc(Cl)cc1NC(=O)c1ccc(Cn2cc(Cl)cn2)cc1	27	.	.	.	.	.	.	.
CC1CCCN(c2ccc(C(=O)Nc3ccc4c(c3)OCO4)cc2[N+](=O)[O-])C1 (centres undefined)	31	.	.	.	.	.	40	.
O=C(Cc1csc2nc(-c3ccccc3)cn12)Nc1ccc(F)c(F)c1	/	.	/	/	/	/	/	/
CCN(C(=O)COC(=O)c1cc(=O)[nH]c2ccccc12)c1c(N)n(Cc2ccccc2)c(=O)[nH]c1=O	.	.	.	.	/	/	/	/
c1cnc2c(SSc3cccc4cccnc34)cccc2c1	/	.	/	/	/	/	/	/
O=C(NCc1ccccn1)C1CCCN(S(=O)(=O)c2ccccc2)C1 (centres undefined)	.	.	.	.	.	.	/	/
CCCC(=O)NC(=S)Nc1c(C)cc(Br)cc1C	.	.	.	.	.	.	/	/
